Test results reported in ChEMBL document CHEMBL3988442, “University of Dundee, Small-Polar-MMV Screening Library” (2021).

Columns and labels:
[1] = molecular target: T1, Aspartate--tRNA(Asp/Asn) ligase (Mycobacterium tuberculosis (strain ATCC 25618 / H37Rv)) (UniProt P9WFW3); experiment: Assay for Asp RNA synthetase-1 from Mycobacterium tuberculosis; format: functional; set-up: scale not given: direction of the effect not stated beside the values; conditions: 30 µM; also: in the data most compounds retested in dose-response had high values
T1 sequence (whole entry): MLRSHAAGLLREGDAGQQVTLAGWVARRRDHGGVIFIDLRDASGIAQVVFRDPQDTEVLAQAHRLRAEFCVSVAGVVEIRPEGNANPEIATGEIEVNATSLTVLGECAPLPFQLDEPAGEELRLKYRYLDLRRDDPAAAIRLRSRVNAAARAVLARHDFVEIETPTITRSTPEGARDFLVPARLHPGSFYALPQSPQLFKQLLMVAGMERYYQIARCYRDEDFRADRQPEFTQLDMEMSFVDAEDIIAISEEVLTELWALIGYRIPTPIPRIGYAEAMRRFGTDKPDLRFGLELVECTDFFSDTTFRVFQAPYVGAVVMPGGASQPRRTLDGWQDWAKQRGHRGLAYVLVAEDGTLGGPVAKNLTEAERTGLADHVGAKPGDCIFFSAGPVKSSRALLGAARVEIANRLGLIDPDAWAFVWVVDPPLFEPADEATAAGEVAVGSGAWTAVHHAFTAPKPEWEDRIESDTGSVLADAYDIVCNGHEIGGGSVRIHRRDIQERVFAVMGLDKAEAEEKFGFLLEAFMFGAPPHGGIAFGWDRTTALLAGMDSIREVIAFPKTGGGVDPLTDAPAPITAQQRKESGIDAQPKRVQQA

[2] = molecular target: Shiga toxin 2 (Escherichia coli O157:H7) (UniProt P09385+P09386); experiment: E. coli 0.157:H7 Shiga Toxin SOP - stx2 screening assay; format: functional; set-up: scale not given: direction of the effect not stated beside the values; conditions: 30 µM

Row | SMILES | Percent Effect [1] [%] | Percent Effect [2] [%]
1 | O=C(Cc1ccc2c(c1)OCCO2)N1CCCC(n2ccnc2)C1 (configuration not stated) | -4.41 | -18.9
2 | CCOc1cccc(C(=O)N2CCN(c3nccc(OC)n3)CC2)c1 | 7.36 | 22.4
3 | COc1nccc(N2CCN(Cc3ccc(C)cc3)C(=O)C2)c1C#N | 3.98 | -64.8
4 | Cc1ccc([C@@H]2CN(S(=O)(=O)c3cccs3)C[C@H]2N(C)C)cc1 | -0.804 | 19.8
5 | COc1ccc(C[C@H]2CN(C(=O)CN(C)C)CC[C@H]2OC)cc1 | 0.341 | -5.78
6 | CCN1CC2(CC1=O)CN(Cc1ccco1)CCN(C(=O)N(C)C)C2 (configuration not stated) | -2.71 | -10.3
7 | CSCC[C@H](NC(=O)Cn1ccc2c(Cl)cccc21)C(=O)O | -3.22 | -22
8 | Cc1ncccc1CNCC1CCN(CC(O)c2ccccc2)CC1 (configuration not stated) | 0.218 | -34.9
9 | O=C1CO[C@@H]2CN(S(=O)(=O)c3ccccc3)C[C@H]2N1CC1CC1 | 5.5 | -3.47
10 | CCc1ncncc1C(=O)N1CCCN(Cc2ccc(C)cc2)CC1 | 7.33 | 16.1
11 | Cc1cc(NC(=O)N2CCN(c3nc(C)c(C)s3)CC2)no1 | 0.38 | -22.7
12 | Cc1cc(C)n(C2CCCN(C(=O)CCNS(C)(=O)=O)C2)n1 (configuration not stated) | -0.16 | -20
13 | COCC(=O)N1CCC(c2cccc(Cc3ccc(F)cc3)n2)CC1 | 1.18 | -10.6
14 | O=C(c1ccccn1)N1CCN(c2ccc(-c3cccnc3)nn2)CC1 | -6.42 | -48.3
15 | COC(=O)Cn1c(=O)nc2n1C(=O)N(c1ccccc1)C2 | 1.18 | -22.6
16 | CS(=O)(=O)c1ccc(CNC(=O)N2CCC(c3ccccc3)CC2)cc1 | -2.06 | 7.64
